# Experimental data: PubChem BioAssay AID2642 (Johns Hopkins Ion Channel Center, 2010)
# Out of some 310,000 compounds screened, about 3,900 (1.3%) were called active.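 Rule for the calls: active = compounds whose thallium flux B-score, printed positive for inhibition, exceeds three library SD while starting fluorescence stays within three; inactive = the rest.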 The entries come from a sample that favours actives as a whole.
# Molecular target: Potassium voltage-gated channel subfamily KQT member 1 (Homo sapiens) (UniProt P51787)
# Sequence (P51787 whole entry, looked up): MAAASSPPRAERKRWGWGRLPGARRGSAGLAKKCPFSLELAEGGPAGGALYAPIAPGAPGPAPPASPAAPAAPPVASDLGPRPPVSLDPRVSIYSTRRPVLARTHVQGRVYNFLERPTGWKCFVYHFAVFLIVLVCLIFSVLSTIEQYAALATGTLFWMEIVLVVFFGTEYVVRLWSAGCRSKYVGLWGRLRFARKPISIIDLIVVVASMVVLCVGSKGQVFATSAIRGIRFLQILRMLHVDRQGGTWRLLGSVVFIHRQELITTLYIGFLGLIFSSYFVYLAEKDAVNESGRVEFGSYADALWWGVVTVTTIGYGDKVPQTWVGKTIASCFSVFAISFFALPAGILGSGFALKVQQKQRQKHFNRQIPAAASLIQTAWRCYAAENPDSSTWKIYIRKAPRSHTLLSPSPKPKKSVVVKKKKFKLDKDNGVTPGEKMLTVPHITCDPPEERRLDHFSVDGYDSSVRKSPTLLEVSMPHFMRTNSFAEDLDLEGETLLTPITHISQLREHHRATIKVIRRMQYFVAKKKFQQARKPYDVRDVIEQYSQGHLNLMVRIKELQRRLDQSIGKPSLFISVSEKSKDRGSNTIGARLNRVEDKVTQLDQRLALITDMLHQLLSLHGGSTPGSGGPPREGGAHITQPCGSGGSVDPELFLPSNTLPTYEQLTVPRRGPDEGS
# Assay: inhibitors of human KCNQ1 channel, primary screen, cell-based, thallium flux, high-throughput (AID 2642);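 note: channel opened by potassium depolarization with thallium stimulus after 20 min compound exposure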
# Details: CHO-K1 KCNQ1, FluxOR thallium flux fluorescence, at 10 µM; active compounds read high
row,SMILES,B-score
1,COCCNC(=O)C(c1ccc(O)cc1)N(C(=O)CCC(=O)Nc1nccs1)c1ccc(C)cc1 (stereo not drawn),inactive
2,Cc1cc(CNC(=O)c2cccc([N+](=O)[O-])c2)c2ccccc2n1,inactive
3,CCNS(=O)(=O)c1ccc(NC(=O)Nc2cccc(OC)c2)cc1,inactive
4,CC(C)OCCCNC(=O)c1cc(Sc2ccc(F)cc2)nc2ccccc12,inactive
5,Cc1cc(C)c(NC(=O)C[N+](C)(C)CC(O)COc2cccc3ccccc23)c(C)c1 (stereo not drawn),inactive
6,CC(C)c1ccc(NC(=O)NC2CCCCC2)cc1,inactive
7,CCCCOC(=O)Nc1nnc(CC(=O)NCc2ccccc2)s1,inactive
8,COc1ccc(C(CNC(=O)c2cccc(NS(=O)(=O)c3ccc(C)c(F)c3)c2)N2CCCC2)cc1 (stereo not drawn),8 (active)
9,CCCCN1C(=O)c2ccc(C(=O)Nc3ccc(S(=O)(=O)N(C)C)cc3)cc2C1=O,inactive
10,OCCC1CN(Cc2cccc(O)c2)CCN1CCc1ccccc1 (stereo not drawn),inactive
11,COc1ccc(/C=N/n2c(C)cc(C)cc2=O)cc1,inactive
12,CCOC(=O)CSC1=C(C#N)C(c2sccc2C)CC(=O)N1 (stereo not drawn),inactive
13,COc1cc(NC(=S)NCc2ccco2)c(OC)cc1Cl,inactive
14,COc1ccc(CC(NC(C)=O)C(=O)NC2CCN(C(=O)c3ccc(Cl)cc3)CC2)cc1 (stereo not drawn),inactive
15,O=C(CSc1nnc(SCc2ccc(F)cc2)s1)Nc1ccc(C(=O)O)cc1,inactive
16,FC(F)Oc1ccc(NC(=S)NCc2ccco2)cc1Cl,7 (active)
17,Brc1ccccc1/C=N/Nc1nc2ccccc2o1,inactive
18,O=C(Nc1ccc(Cl)cc1)Nc1ccc(Oc2cccnc2)nc1,8 (active)
19,C=CCOC(=O)C1=C(C)OC(N)=C(C#N)C1c1ccc(F)cc1 (stereo not drawn),inactive
20,CCC/C=C(\CCC)C(NC(=O)Cc1ccccc1)c1ccc(C(=O)OC)cc1 (stereo not drawn),inactive
21,COc1cccc(/C=N/Nc2cc(C)nc(-c3ccccc3O)n2)c1O,7 (active)
22,O=C(Nc1ccncc1)Nc1ccc(F)cc1,inactive
23,S=C(NCCc1ccccc1)NCC1CCCO1 (stereo not drawn),inactive
24,O=c1c(-c2ccccc2)coc2c(CN3CCOCC3)c(O)ccc12,inactive
25,CC(C)(C)NS(=O)(=O)c1ccc(NC(=O)C2CCCO2)cc1 (stereo not drawn),inactive
26,N#Cc1cccc(Nc2c3c(nc4ccccc24)CCCC3)c1,inactive
27,Cc1ccc(C)c(NC(CC(=O)c2ccccc2)C(=O)OCC(=O)c2cccs2)c1 (stereo not drawn),inactive

row,SMILES,B-score
1,Cc1cccc(N2CCN(C(=O)c3cc4c(=O)[nH]c5ccccc5c4n3C)CC2)c1C,inactive
2,CC1CN(C(=S)Nc2ccc(Br)cc2Cl)CC(C)O1 (stereo not drawn),inactive
3,COc1ccc(S(=O)(=O)N(CC(=O)N/N=C/c2ccc(C(=O)O)cc2)Cc2ccccc2)cc1OC,inactive
4,COc1ccc(CC(=O)N/N=C/c2cc([N+](=O)[O-])cc(Br)c2O)cc1,inactive
5,CC(=O)Nc1ccc(N2CCOCC2)c(C(=O)Nc2cccc(C)c2)c1,inactive
6,COc1ccccc1N(C)S(=O)(=O)c1ccc(Cl)c(C(=O)Nc2ccncc2)c1,inactive
7,CCCOc1ccc(C(=O)CCC(=O)OC(C)C(=O)Nc2ccc(NC(C)=O)cc2)cc1 (stereo not drawn),inactive
8,COc1ccc(C2C(C#N)=C(/N=C/N3CCOCC3)OC3=C2C(=O)CC(C)(C)C3)cc1OC (stereo not drawn),inactive
9,CCCOc1ccc2c3c(c(=O)oc2c1OCCC)CCC3,8 (active)
10,S=C(NCc1ccc(Cl)cc1)NC12CC3CC(CC(C3)C1)C2,11 (active)
11,Cc1ccccc1NC(=O)c1cc(S(=O)(=O)Nc2cccc(C(=O)O)c2)ccc1Cl,inactive
12,Cc1ccc(S(=O)(=O)N(C)C)cc1NC(=O)COC(=O)c1c(C)noc1C,inactive
13,Cc1nc2c(C(=O)NCc3cccs3)cnn2c(C)c1Cc1ccc(F)cc1,inactive
14,CC1CCN(C(=S)NC(=O)c2ccccc2Br)CC1,inactive
15,COc1ccc(C(=O)N2CCc3cc(OC)c(OC)cc3C2c2cccc([N+](=O)[O-])c2)cc1 (stereo not drawn),7 (active)
16,CCCNC(=O)c1ccc(N2CCC3(CC2)CC(c2ccc(Cl)cc2)=NO3)c([N+](=O)[O-])c1,inactive
17,O=C(Nc1cccc([N+](=O)[O-])c1)N1CCc2ccccc2C1,7 (active)
18,O=C(O)c1ccc(OCC2CCCO2)cc1 (stereo not drawn),inactive
19,CCc1nc(N2CCN(C(C)=O)CC2)c2c3c(sc2n1)CCCC3,inactive
20,CCc1ccc(-c2cc(C(=O)NCc3ccco3)c3ccccc3n2)s1,6 (active)
21,COc1ccc(CCNS(=O)(=O)c2cccc([N+](=O)[O-])c2)cc1,inactive
22,OC(COc1cccc2ccccc12)CN1CCN(c2ccccn2)CC1 (stereo not drawn),inactive
23,O=C(c1c(F)cccc1F)N1CCN(c2ncc(Br)cn2)CC1,inactive
24,CCOC(=O)c1ccc(NC(=O)Cn2cnc3cc(C)c(C)cc32)cc1,7 (active)
25,CCCCCCCC[n+]1cccc(C(=O)N2c3c(nc(N)[nH]c3=O)NC(C)C2C)c1 (stereo not drawn),inactive
26,Oc1ccc2ccc3cccc[n+]3c2c1,30 (active)
